The list is not random: actives were taken first. Their share in the collection is about 11%.
G9a block: inhibitors of human histone lysine methyltransferase G9a; Q96KQ7; AID 504332; G9a H3K9 monomethylation, AlphaScreen, 2 h; Potency, µM (series often up to 102 µM), without a hit: at the top dose activity, negative = inhibition, hits mostly inhibitors; 8.8% of 350,000 active; also: potency is read from the fitted curve at half-maximal effect; nearly all actives have a fitted effect of over 75% in size
Target sequence (Q96KQ7 913-1193 limits assumed): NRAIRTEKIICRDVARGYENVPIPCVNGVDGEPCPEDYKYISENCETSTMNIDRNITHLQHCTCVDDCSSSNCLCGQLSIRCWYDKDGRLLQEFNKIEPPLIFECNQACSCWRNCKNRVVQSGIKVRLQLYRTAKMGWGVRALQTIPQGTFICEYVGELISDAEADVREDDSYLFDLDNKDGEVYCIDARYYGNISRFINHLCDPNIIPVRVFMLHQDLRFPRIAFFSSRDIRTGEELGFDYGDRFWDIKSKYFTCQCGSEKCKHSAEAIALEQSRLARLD
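AlphaScreen read-out: biotin-H3K9 peptide (500 nM) methylation by 20 nM enzyme with 20 uM SAM, 2 h at room temperature after 15 min compound preincubation; anti-monomethyl H3K9 antibody plus donor/acceptor beads, 10 min dark.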
Tau fluor cs: counter-screen for tau fibril formation inhibitors. 0.93% of 280,000 active. AID 1463. Potency, µM (series often up to 57.7 µM), for inactives: at the highest dose activity change, negative = decrease. tau K18 P301L Alexa594 fluorescence, heparin fibrillization; also: potency is read from the fitted curve at half-maximal effect; nearly all actives have a fitted effect of over 55% in size
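Human tau K18 P301L (15 uM unlabeled, 0.24 uM Alexa 594-labeled) in 100 mM sodium acetate pH 7 with 20 uM heparin, 6 hr at 37 C. ThT 30 uM added, 1 hr ambient; Alexa 594 FP and total fluorescence read at 555/632 nm.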
Tau FP inhib: inhibitors of human tau fibril formation | P10636 | K18 P301L tau heparin fibrillization, Alexa594 FP, 6 h | Potency, µM (titrated, usually from 57.7 µM), inactives show at the top dose activity, negative = inhibition, actives largely listed as inhibitors | 0.39% of 280,000 active | AID 1468; also: potency is read from the fitted curve at half-maximal effect; nearly all actives have a fitted effect of over 55% in size
Target sequence (P10636 561-689 P618L limits assumed): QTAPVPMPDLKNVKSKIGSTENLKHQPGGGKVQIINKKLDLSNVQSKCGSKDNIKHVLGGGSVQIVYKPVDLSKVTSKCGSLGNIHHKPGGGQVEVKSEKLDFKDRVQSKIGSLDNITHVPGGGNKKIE
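Recombinant K18 P301L […], labeled with Alexa 594 at 0.24 uM over 15 uM unlabeled; heparin inducer 20 uM final; 37 C, 6 hr; FP endpoint.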
FBPA coupling cs: counter-screen for Giardia aldolase inhibitors: coupling enzyme system; coupling enzyme system counterscreen, AmpLite Red fluorescence; activity change, negative = inhibition, % at 58.2 µM, hits read low; 0.67% of 290,000 active; AID 2472; in the data active = activity change below about -30%
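Fluorescence at 525 nm excitation and 598 nm emission measured inhibition of the coupled detection system without aldolase. Compounds (at 57.5 uM final) were preincubated 10 min at room temperature with coupling enzyme reagent before a 20 min substrate/AmpLite Red step.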
Sfp inh: inhibitors of Bacillus subtilis Sfp phosphopantetheinyl transferase. Potency, µM, for inactives: largest response in the series, negative = inhibition, most hits filed as inhibitors. Biochemical Sfp PPTase activity, qHTS. Q9F4F7. 3.5% of 310,000 active;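 also: the enzyme is Sfp with the accession as filed and its product quenches rhodamine fluorescence; potency is read from the fitted curve at half-maximal effect; 0% = enzyme reaction without inhibitor and -100% = no enzyme wells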
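Fluorescence-quenching assay with 15 nM Sfp, 5 uM rhodamine-CoA and 12.5 uM BHQ-2-labelled ybbR peptide in pH 7.6 Hepes/MgCl2 buffer. Enzyme was pre-incubated with compound for 15 min at room temperature. Rate was taken from the 30-min fluorescence change (525/598 nm).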
Tau ThT inhib: inhibitors of human tau fibril formation, thioflavin T binding; recombinant tau K18 P301L (four-repeat tau fragment), heparin-induced fibrillization, ThT fluorescence; 2.1% of 270,000 active; AID 1460; Potency, µM (highest dose often 57.4 µM), without a hit: top-dose activity, negative = inhibition, hits mostly inhibitors; P10636; also: potency is read from the fitted curve at half-maximal effect; nearly all actives have a fitted effect of over 55% in size
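K18 P301L tau (15 uM + 0.24 uM Alexa 594-tagged), heparin 20 uM, NaOAc pH 7, 6 h 37 C; ThT 30 uM, 1 h RT, ex 450/em 510 nm.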
* marks the source's active call; other numbers are inactive results; [ ] = remark or other dose. Unless noted, calls follow the shape of the dose curve; as a rule, active = well fitted curve in the direction sought with a large enough effect; inconclusive = small, poorly fitted or top-dose-only effect, or another doubt; inactive = no such curve, though single readings can be large; an effect the other way counts as inactive or inconclusive. Unless noted, % is scaled to controls: 0 for no effect and ±100 for the full control effect.

How did CN=CC1=C(O)CC(C)(C)CC1=O do in these assays?
G9a block: -6.7%[2.33 µM]; Tau fluor cs: -0.4%; Tau FP inhib: 0.1%; FBPA coupling cs: 2.1; Sfp inh: 15.6%; Tau ThT inhib: -2.8%

Results for CCOc1ccc(-c2n[nH]c(=S)o2)cc1 ?
G9a block: 5.01µM*; Tau fluor cs: 0.4%; Tau FP inhib: 1.1%; FBPA coupling cs: 5.6; Sfp inh: 0.9%; Tau ThT inhib: -9.2%

What do the screens show for `CN(C)c1ncc2nc(-c3cc(F)cc(F)c3)c(=O)n(C[C@H]3CCCO3)c2n1`?
G9a block: 7.0%[0.501 µM]; FBPA coupling cs: 1.3; Sfp inh: 7.0%

What do the screens show for `N#CC1=C(N)n2c(s/c(=C\c3cccs3)c2=O)=C(C#N)C1c1cccs1` (stereo not given)?
G9a block: 35.5µM*; Tau fluor cs: -27.5%; Tau FP inhib: -7.1%; FBPA coupling cs: -4.2; Sfp inh: 44.7µM*; Tau ThT inhib: inconclusive

Results for Cc1cc2[nH]ncc2cc1NC(N)=S ?
G9a block: 11.1%; Tau fluor cs: 5.4%; Tau FP inhib: 5.1%; FBPA coupling cs: -2.7; Sfp inh: -10.5%; Tau ThT inhib: 1.3%

What do the screens show for `CCOc1ccc2nc(NC(=O)c3cnccn3)sc2c1`?
G9a block: inconclusive; Tau fluor cs: -4.9%; Tau FP inhib: 2.1%; FBPA coupling cs: 1.6; Sfp inh: -8.0%; Tau ThT inhib: -9.2%

Results for COc1ccc(C2c3[nH]c4ccccc4c3C[C@H]3C(=O)N(c4ccccc4C(=O)N4CCC[C@H]4C(=O)O)C(=O)N23)cc1 (stereo not given in full) ?
G9a block: 2.9%[12.7 µM]; FBPA coupling cs: 1.9; Sfp inh: 5.6%

Results for CCCOc1ccc(C2Nc3cccc4cccc(c34)N2)cc1 ?
G9a block: 39.8µM*; FBPA coupling cs: -6.8; Sfp inh: 2.7%

How did CCOC(=O)Oc1c(OC)cc(C(=O)O[C@@H]2C[C@@H]3CN4CCc5c([nH]c6cc(OC)ccc56)[C@H]4C[C@@H]3[C@H](C(=O)OC)[C@H]2OC)cc1OC do in these assays?
G9a block: 8.91µM*

How did COc1ccc(NC(=O)C(C)NS(=O)(=O)c2ccccc2)cc1Cl (stereo not given) do in these assays?
G9a block: -3.3%[12.7 µM]; Tau fluor cs: -5.0%; Tau FP inhib: -0.1%; FBPA coupling cs: 1.0; Sfp inh: 17.8%; Tau ThT inhib: -7.2%

What do the screens show for `Oc1ccc(/C=C/c2ccc3cccc(O)c3n2)cc1Br`?
G9a block: -13.2%; FBPA coupling cs: -4.5; Sfp inh: -8.3%

Results for Cc1cccc(CNC(=O)c2ccc(Cn3c(SCc4ccccc4)nc4cccnc43)cc2)c1 ?
G9a block: -20.8%[59 µM]; Tau fluor cs: -10.4%; Tau FP inhib: -0.9%; Tau ThT inhib: 9.5%

What do the screens show for `O=C(CSc1n[nH]c(-c2ccccc2Cl)n1)N1CCN(c2ccccc2F)CC1`?
G9a block: -48.5%[59 µM]; Tau fluor cs: -10.3%; Tau FP inhib: 4.8%; Tau ThT inhib: -11.5%

What do the screens show for `Cc1c(-c2ccccc2)sc(N)c1C(=O)N1CCOCC1`?
G9a block: 3.98µM*; Tau fluor cs: -12.6%; Tau FP inhib: -0.7%; FBPA coupling cs: -17.8; Sfp inh: 44.7µM*; Tau ThT inhib: -17.7%

How did CCN(c1ccc(OC)cc1)S(=O)(=O)c1c(C(=O)N2CCCCCC2)c(C)n(C)c1C do in these assays?
G9a block: 0.8%[59 µM]; Tau fluor cs: 1.7%; Tau FP inhib: 2.4%; Tau ThT inhib: 3.9%

How did COC(=O)CSc1ncnc2c1sc1nc(-c3ccco3)c3c(c12)CC(C)(C)OC3 do in these assays?
G9a block: inconclusive; Tau fluor cs: -8.7%; Tau FP inhib: -8.9%; FBPA coupling cs: 0.6; Sfp inh: 11.2µM*; Tau ThT inhib: inconclusive

What do the screens show for `CC(=O)c1c(C)[nH]c(C2=NNC(=NCc3ccccc3)SC2)c1C`?
G9a block: -41.7%[59 µM]; Tau fluor cs: -28.6%; Tau FP inhib: 1.4%; FBPA coupling cs: -17.1; Sfp inh: 50.1µM*; Tau ThT inhib: inconclusive

How did C/C(CC(=O)Nc1ccc2c(c1)OCCO2)=N\NC(=O)c1cccc(O)c1 do in these assays?
G9a block: 19.7%; FBPA coupling cs: 0.8; Sfp inh: 9.7%

Results for CCN(CC)S(=O)(=O)c1cc(NC(=O)C2CCN(c3ncnc4sc(C)c(C)c34)CC2)ccc1Cl ?
G9a block: 44.7µM*

How did O=C(CN1CCN(c2ccc(O)cc2)CC1)N1CCc2ccccc21 do in these assays?
G9a block: 10µM*; FBPA coupling cs: -7.1; Sfp inh: 39.8µM*

How did COc1cc(/C=C/c2ccc3cccc([N+](=O)[O-])c3n2)ccc1OCC#N do in these assays?
G9a block: 1.5%[59 µM]; Tau fluor cs: inconclusive; Tau FP inhib: -9.0%; FBPA coupling cs: 0.2; Sfp inh: 9.1%; Tau ThT inhib: inconclusive

Results for CN(C)c1ccc(C(=S)N2CCN(c3ccccc3)CC2)cc1 ?
G9a block: inconclusive; Tau fluor cs: inconclusive; Tau FP inhib: 16.8%; FBPA coupling cs: -0.7; Sfp inh: 11.0%; Tau ThT inhib: inconclusive

What do the screens show for `O=C(O)c1ccccc1SC1CC(=O)N(c2ccc3c(c2)OCO3)C1=O` (stereo not given)?
G9a block: 1.58µM*; Tau fluor cs: -2.9%; Tau FP inhib: 0.6%; FBPA coupling cs: 0.6; Sfp inh: 50.1µM*; Tau ThT inhib: inconclusive

How did OC1CCCN(CC(O)COC(c2ccc(F)cc2)c2ccc(F)cc2)C1 (stereo not given) do in these assays?
G9a block: 44.7µM*; FBPA coupling cs: 4.1; Sfp inh: inconclusive

How did O=C(Nc1nc2ccccc2s1)c1cnccn1 do in these assays?
G9a block: 3.55µM*; Tau fluor cs: -9.2%; Tau FP inhib: -3.8%; FBPA coupling cs: 0.2; Sfp inh: -25.3%; Tau ThT inhib: -11.7%

Results for CN(C)CCCN(C(=O)c1ccc(S(=O)(=O)N(C)Cc2ccccc2)cc1)c1nc2c(F)cccc2s1 ?
G9a block: -6.5%; Sfp inh: -23.9%

How did CC(=O)/C(=N/Nc1ccccc1)Sc1nnc(C(O)c2ccccc2)n1-c1ccccc1 (stereo not given) do in these assays?
G9a block: 44.7µM*; Tau fluor cs: -4.0%; Tau FP inhib: -0.1%; FBPA coupling cs: 1.9; Sfp inh: -10.6%; Tau ThT inhib: -6.1%

How did N#Cc1c(/N=C/c2cccs2)sc2c1CCCCC2 do in these assays?
G9a block: 14.1µM*; Tau fluor cs: -26.3%; Tau FP inhib: -5.9%; FBPA coupling cs: -2.7; Sfp inh: -14.5%; Tau ThT inhib: 3.16µM*

From PubChem
